{"source": "PubChem BioAssay AID720707", "about": "(National Center for Advancing Translational Sciences (NCATS), 2013)", "note": "In all, about 360,000 compounds went through this assay and about 270 (0.075%) were called active. The call rests on the fitted dose curve; in most records, active means well fitted activation curve with a large enough effect; inconclusive means small, poorly fitted or top-dose-only effect; inactive means no such curve, though single readings can be large or run the other way. This excerpt belongs to a sample that is enriched for actives. Potency means the concentration at half of the fitted maximal effect.", "data": [{"target": "Rap guanine nucleotide exchange factor 3 (Homo sapiens) (UniProt O95398)", "sequence (O95398 whole entry, looked up)": "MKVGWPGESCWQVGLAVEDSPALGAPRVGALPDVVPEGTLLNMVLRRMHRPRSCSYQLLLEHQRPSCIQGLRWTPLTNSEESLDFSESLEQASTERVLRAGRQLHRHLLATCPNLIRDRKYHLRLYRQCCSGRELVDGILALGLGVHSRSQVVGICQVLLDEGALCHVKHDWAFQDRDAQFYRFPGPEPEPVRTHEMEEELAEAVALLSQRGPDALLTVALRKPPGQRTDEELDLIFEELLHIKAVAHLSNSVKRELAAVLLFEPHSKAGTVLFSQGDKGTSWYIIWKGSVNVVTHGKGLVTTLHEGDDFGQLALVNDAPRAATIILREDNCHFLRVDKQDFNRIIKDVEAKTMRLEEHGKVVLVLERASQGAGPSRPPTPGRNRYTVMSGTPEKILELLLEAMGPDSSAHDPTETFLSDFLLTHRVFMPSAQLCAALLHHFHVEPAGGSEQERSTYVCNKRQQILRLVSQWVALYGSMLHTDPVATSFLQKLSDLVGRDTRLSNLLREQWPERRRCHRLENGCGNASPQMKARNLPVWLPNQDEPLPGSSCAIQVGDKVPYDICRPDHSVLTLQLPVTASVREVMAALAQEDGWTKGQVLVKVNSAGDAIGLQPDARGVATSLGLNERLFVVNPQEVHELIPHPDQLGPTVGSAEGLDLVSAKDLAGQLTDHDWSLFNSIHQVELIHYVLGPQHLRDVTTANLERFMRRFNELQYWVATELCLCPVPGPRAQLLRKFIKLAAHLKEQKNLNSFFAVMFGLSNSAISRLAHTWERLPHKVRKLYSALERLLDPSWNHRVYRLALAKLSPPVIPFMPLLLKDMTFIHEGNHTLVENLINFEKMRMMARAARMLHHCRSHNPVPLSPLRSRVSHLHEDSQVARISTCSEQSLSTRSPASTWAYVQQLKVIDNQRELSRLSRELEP", "assay": "qHTS for Agonist of cAMP-regulated guanine nucleotide exchange factor 3 (EPAC1): primary screen; further: nearly all actives have a fitted effect of over 60% in size", "conditions": "biochemical assay; series mostly up to 154 µM; activation: at the top concentration", "text": "In multi-cellular eukaryotic organisms, the effects of cAMP are transduced by two ubiquitously-expressed intracellular cAMP receptors, the classic protein kinase A/cAMP-dependent protein kinase (PKA/cAPK) and the more recently discovered exchange protein directly activated by cAMP/cAMP-regulated guanine nucleotide exchange factor (EPAC/cAMP-GEF). Both PKA and EPAC are ubiquitously expressed in all tissues, and an increase in intracellular cAMP levels will lead to the activation of both PKA and EPAC. Therefore, careful dissections of the individual role and relative contribution of EPAC and PKA within the overall cAMP signaling in various model systems are critical for further elucidating the mechanism of cAMP signaling. To date no EPAC-specific antagonists and agonist, as well as isoform-specific agonists have been reported, and developing EPAC-specific pharmacological probes to determine the physiological functions that EPAC play in the overall cAMP-mediated signaling remains a major challenge within the research field. Furthermore, identified regulators of EPAC may lead to new mechanism-based therapeutic strategies specifically targeting the EPAC / cAMP-signaling components as EPAC has been implicated to play important roles in major human pathological conditions such as diabetes, heart disease, and cancer.\nThis qHTS will be used to screen the Molecular Libraries Small Molecule Repository (MLSMR) as a concentration-titration series using the NCGC unique quantitative screening (qHTS) platform to find activators for EPAC1. In addition, this assay will also be used as a counterscreen for the EPAC2 qHTS. This fluorescent based assay is developed and validated for EPAC1 that measures exchange using EPAC effector Rap1 complex with BODIPY-GDP, a GDP analog with a tethered fluorophores. Activators are identified by monitoring the change in fluorescence signal as the exchanged free BODIPY-GDP has a reduced fluorescence compared to Rap1-bound BODIPY-GDP. Increase in signal (activation) is the desired outcome for the EPAC1 agonist while no activity in this assay is desired for the EPAC2 agonist counterscreen.\n[1] de Rooij, J., Zwartkruis, F. J., Verheijen, M. H., Cool, R. H., Nijman, S. M., Wittinghofer, A., and Bos, J.L. (1998) Nature 396, 474-477\nNIH Chemical Genomics Center [NCGC]\nNIH Molecular Libraries Probe Centers Network [MLPCN]\nAssay Submitter (PI): Xiaodong Cheng, The University of Texas Medical Branch\nBriefly, three uL of reagents (100 nM EPAC1, 250 nM RAP1B-BODIPY-GDP, 50 uM GDP) were dispensed into a 1536-well Greiner black solid-bottom medium binding assay plate. Controls and test compounds (23 nL) were transferred to the plate via a Kalypsys pin tool equipped with a 1536-pin array. The plates were centrifuged at 1,000 rpm for 15 seconds followed by 5 minute incubation at room temperature. The assay plates were read at 5 minute intervals for 30 minutes in the ViewLux plate reader using 480nm excitation and 540nm emission filters. The results were normalized to the agonist positive control of 6.5 mM cAMP.", "values": [{"smiles": "COc1ccc(C2NCCCC2c2ccccc2)cc1", "note": "(stereo not given)", "activation": "-6.92% (inactive)"}, {"smiles": "C/C=C/c1ccc(OCC(=O)NNC(=O)CN(C)S(=O)(=O)c2ccc(C)cc2)c(OC)c1", "activation": "-1.47% (inactive)"}, {"smiles": "O=C(c1ccccc1)N1CCC(CC2CC(c3ccc(Cl)cc3)=NO2)(C(=O)NCC2CCCCC2)CC1", "note": "(stereo not given)", "activation": "5.56% (inactive)"}, {"smiles": "NS(=O)(=O)c1cc(C(=O)OCC(=O)NNC(=O)c2ccccc2)ccc1Cl", "activation": "9.9% (inactive)"}, {"smiles": "Cc1ccc(OCC(=O)Nc2ccccc2Sc2ccc(Cl)cc2)c([N+](=O)[O-])n1", "activation": "21.3% (inactive)"}, {"smiles": "Cn1cnc([N+](=O)[O-])c1Nc1ccccc1O", "activation": "-3.09% (inactive)"}, {"smiles": "CC(=O)NC(C)(C)C1CC=C(C)/C(=N\\O)C1", "note": "(stereo not given)", "activation": "1.89% (inactive)"}, {"smiles": "CSc1nnc2c(n1)OC(c1ccsc1)N(C(C)=O)c1ccccc1-2", "note": "(stereo not given)", "activation": "-0.63% (inactive)"}, {"smiles": "COc1ccc2c3c1O[C@H]1C[C@@H](O)C=C[C@@]31CCN(C)C2", "activation": "5.28% (inactive)"}, {"smiles": "O=C1CC2(CC(c3ccc(Cl)cc3)=NO2)C(=O)N1c1ccccc1", "note": "(stereo not given)", "activation": "1.17% (inactive)"}, {"smiles": "O=C1CCC(=O)N1CCOP1(=O)COc2ccccc2OC1", "activation": "6.29% (inactive)"}, {"smiles": "CCc1c(O)nc(SCC(=O)N2CCCCC2)n(-c2ccccc2C)c1=O", "activation": "7.38% (inactive)"}, {"smiles": "N#C/C(=C\\N1CCOCC1)S(=O)(=O)c1ccc(Cl)cc1", "activation": "4.86% (inactive)"}, {"smiles": "CC1CCN(c2ccc3c(c2)S(=O)(=O)c2cc(C(=O)O)ccc2C3=O)CC1", "activation": "-0.73% (inactive)"}, {"smiles": "COC(=O)C(Cc1c[nH]c2ccccc12)NC(=O)CCNC(=O)c1ccco1", "note": "(stereo not given)", "activation": "-7.71% (inactive)"}, {"smiles": "O=C(NCc1ccco1)c1ccc(CS(=O)(=O)Cc2ccc(F)cc2)o1", "activation": "3.97% (inactive)"}, {"smiles": "Cc1ccc(C(C)C)c(OCc2nnc(SCC(=O)Nc3nccs3)n2C)c1", "activation": "-4.53% (inactive)"}, {"smiles": "CCOC(=O)C(NS(=O)(=O)c1ccc(C)cc1)(C(F)(F)F)P(=O)(OCC(C)C)OCC(C)C", "note": "(stereo not given)", "activation": "-18.9% (inactive)"}, {"smiles": "CC(=O)c1c(C)[nH]c(C(=O)OCC(=O)Nc2sc3c(c2C#N)CCCC3)c1C", "activation": "9.31% (inactive)"}, {"smiles": "CCOc1ccc(-c2n[nH]c(=S)n2/N=C/c2cc3c(cc2[N+](=O)[O-])OCO3)cc1", "activation": "13.8% (inactive)"}, {"smiles": "COC(=O)C(C(=O)Nc1cccc(C)n1)C1CCCCCC1", "note": "(stereo not given)", "activation": "2.99% (inactive)"}, {"smiles": "COc1cncc(-c2cnc3sc(NCCc4ccccn4)nn23)c1", "activation": "2.99% (inactive)"}, {"smiles": "O=C(O)C1=C[C@H](c2cccs2)C[C@H](OCCCCO)O1", "activation": "9.46% (inactive)"}, {"smiles": "Cc1ccc(S(=O)(=O)N(C)C)cc1NC(=O)C1Cc2ccccc2CN1C(=O)c1ccco1", "note": "(stereo not given)", "activation": "-3.3% (inactive)"}, {"smiles": "CCOC(=O)/C(C#N)=C/c1ccc(N2CCN(Cc3ccccc3)CC2)cc1", "Potency": "89.1 µM (active)"}, {"smiles": "O=S1(=O)N=C(N(CCO)/N=C/c2ccccc2F)c2ccccc21", "activation": "1.16% (inactive)"}, {"smiles": "Cc1ccc(CNC(=O)c2cccc3c2C(=O)c2ccc(N4CCC(C)CC4)cc2S3(=O)=O)cc1", "Potency": "89.1 µM (active)"}, {"smiles": "Cc1cc(OCC(=O)N(C)c2c(N)n(Cc3ccccc3)c(=O)[nH]c2=O)c(C(C)C)cc1Cl", "activation": "-0.55% (inactive)"}, {"smiles": "COc1ccccc1NC(=O)CSc1nnc(CNC(=O)c2ccccc2F)o1", "activation": "-8.7% (inactive)"}, {"smiles": "O=C(COc1ccccc1)N1CCN=C1SCc1cccc(F)c1", "activation": "-1.1% (inactive)"}, {"smiles": "O=C(O)CCCCCCCCCC[n+]1ccccc1", "activation": "1.29% (inactive)"}, {"smiles": "CCOC(=O)c1ccccc1NC(=O)COC(=O)CCC(=O)N1CCOCC1", "activation": "3.89% (inactive)"}, {"smiles": "COC(=O)c1cc(NC(=O)CN2CCC(C(N)=O)(N3CCCCC3)CC2)cc(C(=O)OC)c1", "activation": "5.47% (inactive)"}, {"smiles": "CCOC(=O)c1ccccc1NC(=O)COC(=O)C(Cc1c[nH]c2ccccc12)NC(C)=O", "note": "(stereo not given)", "Potency": "112 µM (active)"}, {"smiles": "CCOc1cc(/C=C2/N=C(c3ccc(C(C)(C)C)cc3)OC2=O)cc(Cl)c1OS(C)(=O)=O", "activation": "4.21% (inactive)"}, {"smiles": "Cc1ccsc1-c1nc(CSCC(=O)NCCN2CCCC2)c(C)o1", "activation": "8.65% (inactive)"}, {"smiles": "Cc1ccsc1CNn1cnnc1SCc1ccccc1F", "activation": "10.8% (inactive)"}, {"smiles": "COCCN1C(=O)c2oc3c(C)cc(C)cc3c(=O)c2C1c1cccc(O)c1", "note": "(stereo not given)", "activation": "20.3% (inactive)"}, {"smiles": "O=C(O)c1cccnc1NC1CCCC1", "activation": "8.94% (inactive)"}, {"smiles": "C=CCNC(=O)COC(=O)CNC(=O)c1cc(Cl)cc([N+](=O)[O-])c1", "activation": "7.93% (inactive)"}, {"smiles": "Cc1cc(Cl)ccc1NNC(=O)c1snnc1C", "activation": "-2.36% (inactive)"}, {"smiles": "COc1ccc(C(=O)COC(=O)Cn2cnc3c2c(=O)n(C)c(=O)n3C)c(OC)c1", "activation": "10.1% (inactive)"}, {"smiles": "O=C(Nc1ccccc1Cl)NC1(C(=O)N2CCOCC2)CCCCC1", "activation": "12.8% (inactive)"}, {"smiles": "COc1cc(OC)cc(C(=O)NCC(=O)N2CCCCCCC2)c1", "activation": "-5.76% (inactive)"}, {"smiles": "COc1ccc(NC(=O)C2CCC(CNS(=O)(=O)c3csc(C(N)=O)c3)CC2)cc1OC", "note": "(stereo not given)", "activation": "-7.96% (inactive)"}, {"smiles": "CC(C)COC(=O)c1ccc(NC(=O)C2C3C=CC(C3)C2C(=O)O)cc1", "note": "(stereo not given)", "activation": "14.5% (inactive)"}, {"smiles": "CC(C)(C)c1ccc(SCCc2ccncc2)cc1", "activation": "2.65% (inactive)"}, {"smiles": "Nc1ccc2nc3c(=O)[nH]c(=S)[nH]c3nc2c1", "Potency": "89.1 µM (active)"}, {"smiles": "Cc1ccc(C(=O)OCC(=O)NCc2cc(C)c(O)c(C)c2)cc1S(=O)(=O)N1CCCCC1", "activation": "9.64% (inactive)"}, {"smiles": "CC(=O)Nc1ccc(NC(=O)CN2C(=O)COc3ccc(S(=O)(=O)N4CCCCC4)cc32)cc1", "activation": "15.4% (inactive)"}, {"smiles": "COc1ccc(N2CCN(C(=O)CN3C(=O)COc4ccccc43)CC2)cc1", "activation": "6.42% (inactive)"}, {"smiles": "CNC(=O)C1CC(=O)N(c2ccc(OCC(=O)Nc3ccccc3C)cc2)C1", "note": "(stereo not given)", "activation": "8.26% (inactive)"}, {"smiles": "C[C@@H]1CN([C@H](C)CO)C(=O)c2cc(NC(=O)NC3CCCCC3)ccc2O[C@H]1CN(C)S(C)(=O)=O", "activation": "-3.15% (inactive)"}, {"smiles": "O=S(=O)(c1cccc(-c2nnc(SC(F)F)n2-c2ccccc2)c1)N1CCCCC1", "activation": "-1.95% (inactive)"}, {"smiles": "Cc1ccc(Cl)cc1NC(=O)COC(=O)C1CCCCC1", "activation": "-2.39% (inactive)"}, {"smiles": "CCOC(=O)c1c(NC(=O)CNC2CCCc3ccccc32)sc(C(N)=O)c1C", "note": "(stereo not given)", "activation": "3.57% (inactive)"}, {"smiles": "COc1cc(C(=O)NCC(c2ccco2)N2CCCC2)ccc1OCc1ccccc1", "note": "(stereo not given)", "activation": "5.29% (inactive)"}, {"smiles": "Cc1ccc(-c2nc(C)sc2CC(=O)OCC(=O)Nc2c(F)cccc2F)cc1", "activation": "10.9% (inactive)"}, {"smiles": "O=C(CCN1C(=O)c2ccncc2C1=O)Nc1cc(F)ccc1F", "activation": "-22% (inactive)"}, {"smiles": "CN1C(=O)c2cccc3c(N)ccc(c23)C1=O", "Potency": "126 µM (active)"}, {"smiles": "Cc1ccc2c(CSc3nncs3)cc(=O)oc2c1", "activation": "-3.69% (inactive)"}, {"smiles": "N#CCCn1ncc2ccccc21", "activation": "14.3% (inactive)"}, {"smiles": "CCN(CC(=O)Nc1c(F)cccc1F)C(=O)Cc1cccs1", "activation": "9.59% (inactive)"}, {"smiles": "O=C(NC(C(=O)NCCN1CCOCC1)C12CC3CC(CC(C3)C1)C2)C1CCCCC1", "note": "(stereo not given)", "activation": "-4.95% (inactive)"}, {"smiles": "COc1ccc(-n2c(SCC(=O)Nc3ccc4c(c3)OCO4)nnc2C(C)N2CCCCC2)cc1", "note": "(stereo not given)", "activation": "6.7% (inactive)"}]}]}
